Measurements as given in PubChem BioAssay (NCATS).
Inconclusive results are not listed. Values without a mark were called inactive. Activity calls are given as the source filed them. Calls follow the shape of the dose curve; as a rule, active = well fitted inhibition curve with a large enough effect; inconclusive = small, poorly fitted or top-dose-only effect; inactive = flat fitted curve, though single readings scatter.

Assay: qHTS for differential inhibitors of proliferation of Plasmodium falciparum line Dd2 (AID 1882); also: nearly all actives have a fitted effect of over 65% in size
Conditions: Potency: Plasmodium falciparum Dd2 proliferation inhibition; series mostly up to 28.7 µM; activity change, negative = inhibition: at the top concentration
Description: NIH Molecular Libraries Probe Production Network [MLPCN]
NIH National Institute of Allergy and Infectious Diseases [NIAID]
NIH Chemical Genomics Center [NCGC]
Assay Provider: Xinzhuan Su, NIAID
Plasmodium falciparum is a virulent malarial parasite that kills 1-2 million people worldwide each year. Transmitted by mosquitoes, the sporozoite form of the parasite enters the blood stream to infect hepatocytes, where they become merozoites that infect red blood cells (erythrocytes). Within erythrocytes, merozoites begin a […] cycle of growth and division, after which the parasite is released to infect new red blood cells. Gametocytes, which form within erythrocytes as well, circulate in the bloodstream and are ingested by the mosquito, thereby completing the life cycle. To profile malarial isolates for differential chemical responses and to identify inhibitors of malarial growth, an assay that measures P. falciparum growth and replication within erythrocytes was employed. This assay uses a DNA binding fluorescent dye (SYBR Green) to detect parasite DNA following cell lysis. Because mature erythrocytes lack DNA, only Plasmodium-derived DNA is detected. The P. falciparum line Dd2, derived from a malarial isolate from […], was used.
NCGC Assay Protocol Summary:
The SYBR Green viability assay was adapted from a method described previously (Plouffe et al., 2008). For screening 3 ul culture medium was dispensed into 1536 well black clear bottom plates (Aurora Biotechnologies) using a Multidrop Combi (Thermo Fisher Scientific Inc.), 23 nL compounds in DMSO were added by a pin tool (Kalypsys), and 5 ul of erythrocytes infected with P. falciparum line Dd2 (0.3% parasitemia, 2.5% hematocrit final concentration) were added. The plates were incubated at 37 C in a humidified incubator in 5% CO2 for 72 h, and 2 ul lysis buffer (20 mM Tris HCl, 10 mM EDTA, […]% saponin, 1.6% triton X, 10X SYBR Green I supplied as 10,000X […] by Invitrogen) was added to each well. The plates were mixed for 25 sec with gentle shaking and incubated overnight at room temperature in the dark. The following morning, fluorescence intensity at 485(14) nm excitation and 535(25) nm emission wavelengths was measured on an EnVision (Perkin Elmer) plate reader. Plate reads were normalized relative to the control inhibitor (0.29 uM artemisinin) and vehicle (DMSO) wells present on each plate and then corrected by an algorithm using vehicle-only control plates at the beginning and end of the compound plate stack.
Plouffe D, Brinker A, McNamara C, Henson K, Kato N, Kuhen K, Nagle A, Adrian F, Matzen JT, Anderson P, Nam TG, Gray NS, Chatterjee A, Janes J, Yan SF, Trager R, Caldwell JS, Schultz PG, Zhou Y, Winzeler EA. […] Proc Natl Acad Sci U S A. 2008, 105(26), pp 9059-64.
Potency is read from the fitted curve at half-maximal effect.

SMILES | activity change, negative = inhibition [%] | Potency
NCC#Cc1ccccc1 | 6.19 | –
CC12CCC3C(CCC4=C(O)C(=O)CCC43C)C1CCC2=O (stereo not given) | -12.3 | –
C#CCN(C)C(C)Cc1ccccc1 (stereo not given) | 2.44 | –
O=C(OC1CCN(CCCl)CC1)C(c1ccccc1)c1ccccc1 | – | 7.08 µM (active)
CCCN(CCC)[C@@H]1CCc2c(F)ccc(O)c2C1 | – | 1.41 µM (active)
CC(C)(O)C1C2OC(=O)C1[C@]1(O)C[C@H]3O[C@]34C(=O)O[C@H]2[C@]14C (stereo not given in full) (tested in a mixture with another compound) | -3.45 | –
C[C@]12CC[C@H](OS(=O)(=O)O)CC1=CCC1C2CC[C@]2(C)C(=O)CC[C@@H]12 (stereo not given in full) | -2.63 | –
C/C=C(/C)C(=O)O[C@H]1C(C)=C2C([C@@H]1OC(=O)CCCCCCC)[C@@](C)(OC(C)=O)C[C@@H](OC(=O)CCC)[C@@]1(O)[C@H]2OC(=O)[C@@]1(C)O (stereo not given in full) | – | 8.91 µM (active)
S=C(S)N1CCCC1 | – | 7.94 µM (active)
C[C@]12CC[C@H](O)CC1=CCC1C2CC[C@]2(C)C(=O)CC[C@@H]12 (stereo not given in full) | -4.07 | –
CN1CCC23CCCC[C@H]2C1Cc1ccc(O)cc13 (stereo not given in full) | – | 5.01 µM (active)
COC(=O)C(N)CCCN=C(N)N[N+](=O)[O-] (stereo not given) | -4.2 | –
Oc1ccc2c3c1O[C@H]1[C@@H](O)CC[C@@]4(O)C(C2)N(CC2CCC2)CCC314 (stereo not given in full) | -22.1 | –
C[C@]12CC[C@@H](O)CC1CCC1C2CC[C@]2(C)C(=O)CC[C@@H]12 (stereo not given in full) | -2.11 | –
CCCCN1C2CCC1CC(OC(c1ccc(F)cc1)c1ccc(F)cc1)C2 (stereo not given) | – | 3.98 µM (active)
C[C@H]1OC[C@@H](C[N+](C)(C)C)O1 | -1.45 | –
CCCN1CCc2cc(O)cc3c2C1Cc1ccc(O)c(O)c1-3 (stereo not given) | – | 8.91 µM (active)
C[C@@H]1O[C@@H](O[C@H]2C[C@@H](O)[C@]3(CO)[C@H]4[C@H](O)C[C@]5(C)[C@@H]([C@@H]6COC(=O)C6)CC[C@]5(O)[C@@H]4CC[C@]3(O)C2)[C@H](O)[C@H](O)[C@H]1O | 0.655 | –
Oc1cc2c(cc1O)[C@H]1c3ccccc3CNC1CC2 (stereo not given in full) | – | 8.91 µM (active)
COc1ccc2c(c1O)-c1cccc3c1C(C2)N(C)CC3 (stereo not given) | – | 11.2 µM (active)

SMILES | activity change, negative = inhibition [%] | Potency
CCc1c(C(=O)OC)ncc2[nH]c3cc(OC)c(OC)cc3c12 | -28.3 | –
CCN1C[C@]2(C)CC[C@H](O)[C@@]34[C@@H]5C[C@@H]6[C@@H](OC)C[C@@](O)(C5[C@H]6O)[C@@H](C[C@@H]23)[C@@H]14 | -15.8 | –
CC(C)C[C@H]1C(=O)N2CCCC2[C@]2(O)O[C@](NC(=O)[C@@H]3C=C4c5cccc6[nH]c(Br)c(c56)C[C@H]4N(C)C3)(C(C)C)C(=O)N12 (stereo not given in full) | – | 2 µM (active)
CCCN1CCc2cccc3c2C1Cc1ccc(O)c(O)c1-3 (stereo not given) | – | 3.16 µM (active)
C=CCN1CCc2cccc3c2C1Cc1ccc(O)c(O)c1-3 (stereo not given) | – | 2.82 µM (active)
C[C@]12C=CC(=O)C=C1CCC1C2=CC[C@]2(C)[C@@H](C(=O)CN3CCN(c4cc(N5CCCC5)nc(N5CCCC5)n4)CC3)CC[C@@H]12 (stereo not given in full) | – | 10 µM (active)
NC(Cn1ccc(=O)[nH]c1=O)C(=O)O (stereo not given) | 1.36 | –
CCCC[N+]1(C)C2CC(OC(=O)C(CO)c3ccccc3)CC1C1OC12 (stereo not given) | 5.21 | –
CC(C)[C@@]1(NC(=O)[C@@H]2C[C@@H]3c4cccc5[nH]cc(c45)C[C@H]3N(C)C2)O[C@@]2(O)C3CCCN3C(=O)[C@H](Cc3ccccc3)N2C1=O (stereo not given in full) | – | 1.41 µM (active)
O=C(O)C1C2CCC(O2)C1C(=O)O (stereo not given) | -22 | –
COc1cc(C[C@@H](C)N)c(OC)cc1I | – | 7.08 µM (active)
C[N+]1(C)C2CC(OC(=O)C(CO)c3ccccc3)CC1C1OC12 (stereo not given) | – | inactive
CCCN1CCC[C@@H]2Cc3n[nH]cc3C[C@H]21 | -0.476 | –
Nc1ncnc2c1ncn2[C@@H]1O[C@H](COP(=O)(O)CP(=O)(O)OP(=O)(O)O)[C@H](O)[C@H]1O | 6.71 | –
C[C@H]1C2Cc3ccc(O)cc3[C@]1(C)CCN2CC1CC1 | – | 7.94 µM (active)
CCCN1CCC[C@@H](c2cccc(C#N)c2)C1 | -22 | –
C[C@]12CC[C@H]3[C@@H](CCC4C[C@H](O)CC[C@@]43C)[C@@H]1CC[C@@H]2O (stereo not given in full) | -0.979 | –
CCNC(=O)[C@H]1O[C@@H](n2cnc3c(N)ncnc32)[C@H](O)[C@H]1O | 4.88 | –
N#CC(=Cc1ccc(O)c(O)c1)C(N)=S | -12.8 | –
CN1C[C@H](C(=O)N[C@]2(C)O[C@@]3(O)C4CCCN4C(=O)[C@H](Cc4ccccc4)N3C2=O)C[C@@H]2c3cccc4[nH]cc(c34)C[C@H]21 (stereo not given in full) | – | 2.51 µM (active)
